Measured values published in PubChem BioAssay (Tox21).
Unmarked numbers belong to inactive results. Records with an inconclusive call do not appear. Entries that show only a call come without a potency. Active and inactive are the calls of the source. Unless noted, calls follow the shape of the dose curve; as a rule, active = well fitted curve in the direction sought with a large enough effect in the repeat runs; inconclusive = weak or mixed curves; inactive = no such curve, though single readings can be large; an effect the other way counts as inactive or inconclusive.

Assays:
[1] = qHTS assay to identify small molecule antagonists of the estrogen related receptor (ERR) signaling pathway from Tox21 library - cell viability counter screen (AID 1224834); also: nearly all actives have a fitted effect of over 30% in size
Summary of the method: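 Cytotoxicity of test substances is gauged in the same ERR cells used for the antagonist screen, after 17.5 h of compound treatment at 37 C, by CellTiter-Fluor fluorescence measured after 30 min.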

[2] = target: Luciferin 4-monooxygenase (Photinus pyralis) (UniProt P08659); test: qHTS assay to identify small molecule inhibitors of firefly luciferase (AID 1224835); also: nearly all actives have a fitted effect of over 25% in size; also: potency is read from the fitted curve at half-maximal effect
Chain of Luciferin 4-monooxygenase (Photinus pyralis) (P08659 whole entry, looked up): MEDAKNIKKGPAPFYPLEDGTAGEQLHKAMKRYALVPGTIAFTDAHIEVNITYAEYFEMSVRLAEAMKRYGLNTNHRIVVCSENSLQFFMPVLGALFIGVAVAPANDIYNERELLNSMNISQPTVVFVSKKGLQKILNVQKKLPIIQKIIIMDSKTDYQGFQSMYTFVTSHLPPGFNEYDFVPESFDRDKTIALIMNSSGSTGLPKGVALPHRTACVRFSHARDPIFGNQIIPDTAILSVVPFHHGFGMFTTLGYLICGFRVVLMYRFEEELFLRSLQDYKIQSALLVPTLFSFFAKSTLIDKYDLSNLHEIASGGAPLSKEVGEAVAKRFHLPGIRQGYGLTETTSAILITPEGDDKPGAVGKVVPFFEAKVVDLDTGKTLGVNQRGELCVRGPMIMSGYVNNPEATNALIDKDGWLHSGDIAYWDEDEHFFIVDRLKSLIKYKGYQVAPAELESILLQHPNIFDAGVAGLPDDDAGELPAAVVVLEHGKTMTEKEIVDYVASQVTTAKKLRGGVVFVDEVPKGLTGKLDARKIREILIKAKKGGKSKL
Summary of the method: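 Inhibition of purified Photinus luciferase is measured by luminescence. Substrate levels (D-luciferin, ATP) sit at their KM values. Each compound is tested in a concentration series.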

[3] = qHTS assay to identify small molecule agonists of the constitutive androstane receptor (CAR) signaling pathway - cell viability counter screen (AID 1224836); also: nearly all actives have a fitted effect of over 45% in size
Summary of the method: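 Counter screen multiplexed with the CAR reporter readout: HepG2 cells co-transfected with hCAR and the CYP2B6-2.2kb construct receive a 15-concentration compound series and 0.75 uM PK11195 (final), then CellTiter-Fluor fluorescence is read after 23 h.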

[4] = qHTS assay to identify small molecule antagonists of the constitutive androstane receptor (CAR) signaling pathway - cell viability counter screen (AID 1224837); also: nearly all actives have a fitted effect of over 45% in size
Summary of the method: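 Multiplexed cytotoxicity read-out for the CAR antagonist screen: double-stable HepG2-CYP2B6-hCAR cells co-treated with 50 nM CITCO (final) and compound over 15 concentrations, incubated 23 hr, then assessed by CellTiter-Fluor fluorescence.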

[5] = qHTS assay to identify small molecule antagonists of the estrogen related receptor signaling pathway with the pleiotropic PPARgamma coactivator (PGC) from Tox21 10K library - cell viability counter screen (AID 1224840; active = well fitted cell-killing curve with a large enough effect in the repeat runs, not every such curve was filed as active; also: nearly all actives have a fitted effect of over 40% in size)
Summary of the method: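 Step one, plate 2,000 PGC/ERR cells per well; step two, incubate 6 h at 37 C/5% CO2; step three, pin-transfer compounds; step four, incubate 17.5 h; step five, add CellTiter-Fluor and read fluorescence after 30 min.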

[6] = target: Thyrotropin receptor (Homo sapiens) (UniProt P16473); test: qHTS assay to identify small molecule agonists of the thyroid stimulating hormone receptor (TSHR) signaling pathway (AID 1224843; calls by dose curve; also: nearly all actives have a fitted effect of over 45% in size; also: potency is read from the fitted curve at half-maximal effect)
Chain of Thyrotropin receptor (Homo sapiens) (P16473 whole entry, looked up): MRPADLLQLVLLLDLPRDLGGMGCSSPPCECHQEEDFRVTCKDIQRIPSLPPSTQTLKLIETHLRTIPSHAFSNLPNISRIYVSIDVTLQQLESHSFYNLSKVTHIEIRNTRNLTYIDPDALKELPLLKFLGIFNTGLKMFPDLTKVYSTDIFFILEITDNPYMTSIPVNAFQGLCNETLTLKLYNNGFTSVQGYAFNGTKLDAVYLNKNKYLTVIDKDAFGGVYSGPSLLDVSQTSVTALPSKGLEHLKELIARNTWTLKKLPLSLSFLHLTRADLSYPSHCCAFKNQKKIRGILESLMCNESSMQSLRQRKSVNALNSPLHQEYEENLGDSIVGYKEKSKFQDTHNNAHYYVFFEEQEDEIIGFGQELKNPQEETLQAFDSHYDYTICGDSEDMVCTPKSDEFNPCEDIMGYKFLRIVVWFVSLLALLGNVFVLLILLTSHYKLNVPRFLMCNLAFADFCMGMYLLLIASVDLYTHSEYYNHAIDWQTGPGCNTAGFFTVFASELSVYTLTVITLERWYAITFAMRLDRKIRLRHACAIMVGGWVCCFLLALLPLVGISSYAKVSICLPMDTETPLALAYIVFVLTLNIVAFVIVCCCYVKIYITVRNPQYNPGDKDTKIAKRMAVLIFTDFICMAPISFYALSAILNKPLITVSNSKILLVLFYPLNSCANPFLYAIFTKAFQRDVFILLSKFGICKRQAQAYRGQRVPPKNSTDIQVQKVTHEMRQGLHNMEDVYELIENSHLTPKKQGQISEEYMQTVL
Summary of the method: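 Screening of the Tox21 10K collection used HEK293 cells engineered with TSHR at 800 cells per well. After a 30-min room-temperature compound exposure, HTRF cAMP reagents were added and fluorescence recorded 1 h later.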

[7] = qHTS assay to identify small molecule agonists of H2AX (AID 1224845; active = well fitted activation curve with a large enough effect in the signal ratio in the repeat runs, not every such curve was filed as active; the % refers to the signal ratio)
Summary of the method: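 Phospho-H2AX Ser139 measured by HTRF (ex 320 nm; em 665 and 620 nm) after 24 hr antibody incubation. Compounds, 15 concentrations, 0.76% DMSO, were applied to CHO-K1 cells for 3hr at 37C before lysis.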

[8] = qHTS assay to identify small molecule agonists of the hypoxia (HIF-1) signaling pathway (AID 1224846; active = well fitted activation curve with a large enough effect in the signal ratio in the repeat runs, not every such curve was filed as active; the % refers to the signal ratio)
Summary of the method: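 Steps: seed ME-180 HRE-bla cells (2,000/well, 0.5% dialyzed FBS); incubate 5 hrs at 37C; pin-transfer compounds or DMSO; incubate 17 hrs; add LiveBLAzer B/G substrate CCF4-AM; measure reporter activation by FRET.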

[9] = qHTS assay to identify small molecule agonists of H2AX - cell viability counter screen (AID 1224847; calls by dose curve; also: top concentration of the series differs between compounds; nearly all actives have a fitted effect of over 30% in size)
Summary of the method: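 We seed wild-type CHO-K1 cells overnight, treat them for 3 hr at 37C with compounds in 15-concentration series, and quantify remaining viability by CellTiter-Glo luminescence.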

[10] = qHTS RealTime-Glo MT Cell Viability Assay in HepG2 cells - 24 hour (AID 1224867); also: nearly all actives have a fitted effect of over 50% in size
Summary of the method: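 Real-time, nonlytic viability: 600 HepG2 cells/well mixed with NanoLuc enzyme plus prosubstrate; 5 h settle, compound (DMSO) added by pintool; luminescence monitored over 40 h at 37 C.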

[11] = qHTS RealTime-Glo MT Cell Viability Assay in HEK293 cells - 32 hour (AID 1224868); also: top concentration of the series differs between compounds; nearly all actives have a fitted effect of over 50% in size
Summary of the method: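 Cells + reagent dispensed (600 cells/well, HEK293) → 5 h at 37 C/5% CO2 → 23 nL compound in DMSO pinned → 40 h at 37 C → luminescence read at 0, 8, 16, 24, 32, 40 h.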

[12] = A CellTox Green Cytotoxicity Assay to monitor cytotoxicity in HEK293 cells - 0 hour (AID 1224869); also: nearly all actives have a fitted effect of over 50% in size
Summary of the method: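 Cytotoxicity was tracked continuously in HEK293 cells by a DNA-binding dye excluded from viable cells. Compounds were transferred in DMSO 5 h after seeding; fluorescence was recorded at intervals up to 40 h.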

[13] = qHTS assay to identify small molecule agonists of the hypoxia (HIF-1) signaling pathway - cell viability counter screen (AID 1224844; calls by dose curve; also: nearly all actives have a fitted effect of over 50% in size)
Summary of the method: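 Tox21 10K compounds were added to HRE-bla ME-180 cells (0.5% dialyzed FBS) and incubated 17 hrs at 37C; ATP-based CellTiter-Glo luminescence then reported cell viability in the same wells.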

[14] = target: Nuclear receptor subfamily 1 group I member 3 (Homo sapiens) (UniProt Q14994); test: qHTS assay to identify small molecule antagonists of the constitutive androstane receptor (CAR) signaling pathway (AID 1224838); also: nearly all actives have a fitted effect of over 40% in size
Chain of Nuclear receptor subfamily 1 group I member 3 (Homo sapiens) (Q14994 whole entry, looked up): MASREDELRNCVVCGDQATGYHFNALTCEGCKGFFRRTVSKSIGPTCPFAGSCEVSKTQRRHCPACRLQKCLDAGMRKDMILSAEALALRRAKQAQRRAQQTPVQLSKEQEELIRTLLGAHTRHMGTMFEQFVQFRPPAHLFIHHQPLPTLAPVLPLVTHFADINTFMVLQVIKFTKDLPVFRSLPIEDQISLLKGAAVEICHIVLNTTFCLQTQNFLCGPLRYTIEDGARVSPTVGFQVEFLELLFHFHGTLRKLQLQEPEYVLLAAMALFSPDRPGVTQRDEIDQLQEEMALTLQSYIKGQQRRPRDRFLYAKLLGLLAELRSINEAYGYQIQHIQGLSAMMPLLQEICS
Summary of the method: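 Compounds were titrated across 15 concentrations onto HepG2 cells double-stably expressing hCAR and a CYP2B6-2.2kb reporter, together with 50 nM CITCO (final). After 24 h at 37 C, luciferase activity was measured by luminescence.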

[15] = qHTS assay to identify small molecule antagonists of the estrogen related receptor signaling pathway with the pleiotropic PPARgamma coactivator (PGC) from Tox21 10K library (AID 1224841; call rule not given here)
Summary of the method: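 Antagonism in this quantitative HTS is taken from loss of luciferase signal in PGC/ERR cells. Cells (2,000/well) are treated with compounds in DMSO after a 6 h settling period and read by One-Glo luminescence after 18 h.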

[16] = qHTS assay to identify small molecule agonists of the estrogen related receptor signaling pathway with the pleiotropic PPARgamma coactivator (PGC) from Tox21 10K library (AID 1224842); also: nearly all actives have a fitted effect of over 15% in size
Summary of the method: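 Luminescence from One-Glo (30 min, room temperature) measured after PGC/ERR cells had 18 h at 37 C with pinned compound (23 nL in DMSO). Cells had been seeded at 2,000 per well and pre-incubated 6 h.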

[17] = qHTS assay to identify small molecule antagonists of the estrogen related receptor (ERR) signaling pathway from Tox21 library (AID 1224848); also: nearly all actives have a fitted effect of over 50% in size
Summary of the method: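 Antagonist-mode screen of the Tox21 10K library in an NTP-provided ERR reporter cell line; 18 h compound exposure at 37 C, luminescence measured with ONE-Glo.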

[18] = qHTS assay to identify small molecule agonists of the estrogen related receptor (ERR) signaling pathway from Tox21 library (AID 1224849; calls by dose curve; also: nearly all actives have a fitted effect of over 15% in size); conditions: ERR reporter cell line, ONE-Glo luciferase, 18 h; at 92.4 µM (top of the series) unless noted
Summary of the method: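 Agonist signal is luciferase luminescence from an ERR reporter cell line treated 18 h at 37 C with DMSO-dissolved compounds, read 30 min after ONE-Glo addition at room temperature.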

[19] = target: Nuclear receptor subfamily 1 group I member 3 (Homo sapiens) (UniProt Q14994); test: qHTS assay to identify small molecule agonists of the constitutive androstane receptor (CAR) signaling pathway (AID 1224839); also: nearly all actives have a fitted effect of over 15% in size; also: potency is read from the fitted curve at half-maximal effect
Summary of the method: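 A 15-concentration quantitative screen uses HepG2 cells co-transfected stably with human CAR and CYP2B6-2.2kb reporter. Treatment lasts 24 h with 0.75 uM PK11195 final present; ONE-Glo luminescence is the signal.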

Compound	Potency [1]	Potency [2]	Potency [3]	Potency [4]	Potency [5]	Potency [6]	outcome [7]	outcome [8]	Potency [9]	Potency [10]	Potency [11]	outcome [12]	Potency [13]	Potency [14]	Potency [15]	Potency [16]	Potency [17]	activity change, positive = activation [18]	Potency [19]
Clc1ccc(C(Cl)(Cl)Cl)cn1	inactive	inactive	inactive	inactive	inactive	inactive	inactive	inactive	inactive	inactive	inactive	inactive							
CC(C)[C@]12CC(=O)[C@H](C)[C@H]1C2	inactive	inactive	inactive	inactive	inactive	inactive	inactive	inactive	inactive	inactive	inactive	inactive	inactive						
N[C@@H]1C[C@H]1c1ccccc1	inactive	inactive	inactive	inactive	inactive	inactive	inactive		inactive	inactive	inactive	inactive	inactive						
CC(C)N(Cc1ccccc1)C(=O)C(C)(C)C	inactive	inactive	inactive	inactive	inactive	inactive	inactive	inactive		inactive	inactive	inactive	inactive	inactive					
O=C(NC(O)C(Cl)(Cl)Cl)NC(O)C(Cl)(Cl)Cl (configuration not stated)	inactive	inactive	inactive	inactive	inactive		inactive	inactive	inactive	inactive	inactive	inactive	inactive						
CN(C)CCc1c[nH]c2cccc(OP(=O)(O)O)c12	inactive	inactive	inactive	inactive	inactive		inactive		inactive	inactive	inactive	inactive	inactive						
CN=CNc1ccc(C)cc1C	inactive	inactive	inactive	inactive	inactive		inactive	inactive	inactive	inactive	inactive	inactive	inactive		inactive	inactive	inactive	1.36%	
COc1ccc2c(C(=O)c3ccc(Cl)cc3)c(C)n(CC(=O)O)c2c1	inactive	inactive	inactive	inactive	inactive		inactive	inactive	inactive	inactive	inactive	inactive	inactive						inactive
Cl/C=C/CCl	inactive	inactive	inactive		inactive	inactive	inactive	inactive	inactive	inactive		inactive	inactive	inactive	inactive	inactive	inactive		inactive
CCOC(=O)C(Cl)Cc1cc(-n2nc(C)n(C(F)F)c2=O)c(F)cc1Cl (configuration not stated)	inactive	inactive	inactive	inactive	inactive		inactive	inactive	inactive	inactive	inactive	inactive	inactive	inactive					
CC(C)(C)NC[C@H](O)c1ccc(O)cc1Cl	inactive	inactive	inactive	inactive	inactive	0.0084 µM (active)	inactive	inactive	inactive	inactive	inactive	inactive	inactive		inactive	inactive	inactive	0.107% [at 42.5 µM]	
CCOC(=O)N(C)N=O	inactive	inactive	inactive	inactive	inactive	inactive	inactive	inactive	inactive	inactive	inactive	inactive	inactive		inactive	inactive	inactive	-2.98%	
CN(C)C(=O)Oc1cc(OC(=O)N(C)C)cc(C(O)CNC(C)(C)C)c1 (configuration not stated)	inactive	inactive	inactive	inactive	inactive	inactive	inactive		inactive	inactive	inactive	inactive	inactive		inactive	inactive	inactive		
COP(=O)(OC)O/C(C)=C/C(=O)N(C)C	inactive	inactive	inactive		inactive	inactive	inactive	inactive	inactive	inactive	inactive	inactive	inactive		inactive	inactive	inactive	-0.44%	
N#CC(Br)(Br)C(N)=O	inactive	inactive	inactive		inactive		inactive	inactive	inactive	inactive	inactive	inactive	inactive						
COc1cc(CC(C)N)cc(OC)c1OC (configuration not stated)	inactive	inactive		inactive	inactive		inactive	inactive	inactive	inactive	inactive	inactive	inactive	inactive	inactive	inactive	inactive		inactive
O=C(O)C(Cl)Br (configuration not stated)	inactive	inactive	inactive		inactive	inactive	inactive	inactive	inactive	inactive		inactive	inactive	inactive					inactive
ClCCCCl	inactive	inactive		inactive	inactive	inactive	inactive	inactive	inactive	inactive	inactive	inactive	inactive	inactive					inactive
C=CC=O	inactive	inactive	inactive		inactive	inactive	inactive	inactive	inactive	inactive		inactive	inactive	inactive					inactive
CCCOc1nn(C(=O)NS(=O)(=O)c2ccccc2C(=O)OC)c(=O)n1C	inactive	inactive		inactive	inactive	inactive	inactive	inactive	inactive	inactive	inactive	inactive	inactive	inactive					inactive
C[C@H](N)C(=O)c1ccccc1	inactive	inactive	inactive		inactive	inactive	inactive		inactive	inactive	inactive	inactive	inactive	inactive					inactive
[O-][Br+2]([O-])O	inactive	inactive		inactive	inactive	inactive	inactive	inactive	inactive	inactive	inactive	inactive	inactive	inactive					inactive
CC(C)(C1CCC(O)CC1)C1CCC(O)CC1 (configuration not stated)	inactive	inactive	inactive		inactive		inactive	inactive	inactive	inactive	inactive	inactive	inactive	inactive					19.3 µM (active)
C=CCN1CC[C@]23CCCC[C@H]2[C@H]1Cc1ccc(O)cc13	inactive	inactive	inactive		inactive	inactive	inactive		inactive	inactive	inactive	inactive	inactive	inactive	inactive	inactive	inactive	5.12% [at 42.5 µM]	inactive
NNCc1ccccc1	inactive	10.2 µM (active)	inactive		inactive	inactive	inactive	inactive	inactive	inactive		inactive	inactive	inactive					62.3 µM (active)
CC(C)[N+](C)(CCC(C(N)=O)(c1ccccc1)c1ccccc1)C(C)C	inactive	inactive		inactive	inactive	inactive	inactive		inactive	inactive	inactive	inactive	inactive	inactive	inactive	inactive	inactive	4.04% [at 42.5 µM]	inactive
CCN(CCO)CCO	inactive	inactive	inactive		inactive	inactive	inactive	inactive	inactive	inactive	inactive	inactive	inactive	inactive					inactive
O=C(NC(=O)c1c(F)cccc1F)Nc1cc(Cl)c(F)c(Cl)c1F	inactive	inactive		inactive	inactive	inactive	inactive	inactive	inactive	inactive	inactive	inactive	inactive	inactive					inactive
